eIF4E 4G PPI: blocks eIF4E binding to eIF4G. TR-FRET eIF4E-eIF4GI(517-606) binding, 2 h. inhibition, % at 21.7 µM. 220,000 tested, 0.37% active;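 further: 0% = full FRET control wells and 100% = background wells lacking eIF4GI fragment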
Mcl1-Bid inh: disrupts binding of human Mcl-1 to Bid peptide; TR-FRET Mcl-1/Bid-Dy647 peptide binding, 1536-well; 220,000 tested, 0.97% active; AID 1021; Q07820; inhibition, % at 21.7 µM;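 active means compounds that cut the binding signal by more than half at the single screening dose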;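 further: His-tagged Mcl-1 with europium anti-His antibody binding Bid BH3 peptide; 0% = Mcl-1 plus peptide wells and 100% = peptide-only wells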
Target sequence (Q07820 whole entry, looked up): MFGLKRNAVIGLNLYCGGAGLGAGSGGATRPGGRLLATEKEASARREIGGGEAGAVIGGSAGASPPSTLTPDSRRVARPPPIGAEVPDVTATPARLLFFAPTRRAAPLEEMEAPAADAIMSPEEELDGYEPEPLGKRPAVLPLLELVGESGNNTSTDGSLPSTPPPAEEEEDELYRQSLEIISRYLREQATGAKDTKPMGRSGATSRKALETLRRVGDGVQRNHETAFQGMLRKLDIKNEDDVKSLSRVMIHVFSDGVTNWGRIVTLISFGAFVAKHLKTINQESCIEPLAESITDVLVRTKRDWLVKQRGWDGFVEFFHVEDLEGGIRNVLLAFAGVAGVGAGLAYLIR
14-3-3 Bad inh: disrupts binding of bovine 14-3-3 zeta to phospho-Bad peptide. inhibition, % at 21.7 µM. P63103. 220,000 tested, 0.71% active. TR-FRET 14-3-3zeta/Dy647-pBad peptide displacement, 1 h;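 active means inhibition above about 70%, limit read from the data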;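 further: 0% = full 14-3-3 plus peptide FRET controls and 100% = background without 14-3-3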
Target sequence (P63103 whole entry, looked up): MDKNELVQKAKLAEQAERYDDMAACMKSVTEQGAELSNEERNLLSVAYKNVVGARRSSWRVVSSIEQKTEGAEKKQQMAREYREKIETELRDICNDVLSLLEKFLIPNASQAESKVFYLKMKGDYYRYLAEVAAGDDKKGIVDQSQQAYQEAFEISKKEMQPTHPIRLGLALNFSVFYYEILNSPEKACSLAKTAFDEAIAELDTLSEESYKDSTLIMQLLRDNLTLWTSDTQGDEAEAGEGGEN
Mcl1 Noxa PPI: Mcl-1/Noxa interaction inhibition; Q07820; TR-FRET Mcl-1/Noxa peptide binding, 2 h; inhibition, % at 21.7 µM; 220,000 tested, 1.5% active;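 active means compounds that cut the protein-peptide binding signal by more than 50% relative to plate controls in a single-dose test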;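 further: His-tagged Mcl-1 with rhodamine Noxa BH3 peptide and terbium anti-His antibody; 0% = Mcl-1 plus Noxa peptide wells and 100% = peptide-only wells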
Bim-Mcl-1: inhibitors of Bim-Mcl-1 interaction, human; 190,000 tested, 0.1% active; Bead-based flow cytometry, Bim peptide-Mcl-1 binding; inhibition, % at 10 µM; AID 1009; Q07820; in the data active means inhibition above about 40%;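 further: 0% = no compound tracer wells and 100% = peptide blocker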
NCF1 inh: blocks human p47phox regulatory protein of NADPH oxidases. P14598. p47phox/p22phox peptide binding, fluorescence polarization, 2 h. inhibition, % at 24.7 µM. 220,000 tested, 0.53% active. AID 1274;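 further: 0% = p47phox with labelled peptide and 100% = labelled peptide alone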
Numbers without * were called inactive; / = no result shown. Only some compounds are listed: those with a hit (about 3.3% of all), similar ones and a draw of the others.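 How the source made its calls, unless noted: active means inhibition above about 30% (limit read from the data); inactive means the rest.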

SMILES | eIF4E 4G PPI | Mcl1-Bid inh | 14-3-3 Bad inh | Mcl1 Noxa PPI | Bim-Mcl-1 | NCF1 inh
CCOC(=O)c1sc(NC(=O)CCCn2nc([N+](=O)[O-])cc2C)c(C(=O)OCC)c1C | 3.2 | -9.0 | -11.2 | 17.9 | 3.0 | 1.7
CCc1nnc(NS(=O)(=O)c2ccc(NC(=O)c3cc4ccccc4oc3=O)cc2)s1 | -4.8 | 7.5 | -0.6 | 64.3* | -7.0 | -4.9
Cc1ccc(N(Cc2cc3cc(C)ccc3[nH]c2=O)C(=O)c2cccs2)cc1 | 5.3 | 60.9* | -0.2 | -7.6 | -4.0 | -2.1
CN(C)c1ccc(C(CNS(=O)(=O)c2ccc(F)c(F)c2)c2c[nH]c3ccccc23)cc1 (centres undefined) | 1.7 | -56.1 | -12.8 | 21.3 | -5.0 | -32.4
O=C(NCCO)c1ccc2nc(-c3ccco3)c(-c3ccco3)nc2c1 | 6.2 | -28.0 | -4.3 | 92.2* | 14.0 | -7.8
CCOC(=O)c1ccc(NC(=O)COC(=O)Cc2csc(-c3ccccc3)n2)cc1 | -5.8 | -2.9 | 7.9 | 12.5 | -2.0 | -17.9
O=C(c1cccc(F)c1)N1CCN(Cc2ccco2)CC1 | 12.8 | -14.4 | 60.8 | -9.5 | -1.0 | -4.5
COc1ccc(OCC(=O)N2CC3(C)CC2CC(C)(C)C3)cc1 (centres undefined) | 36.2* | -14.7 | -2.2 | 5.4 | 0.0 | 2.1
Cc1ccccc1OCC(=O)Nc1ccccc1N1CCOCC1 | 0.8 | -7.2 | 4.1 | -0.6 | -5.0 | -2.9
CN(C)c1ccc(-n2cccc2)cc1 | 12.4 | -103.5 | 0.8 | 62.4* | / | -4.5
CS(=O)(=O)CCC(C(=O)OCc1ccc(Cl)cc1)N1C(=O)c2ccccc2C1=O (centres undefined) | 3.6 | -10.7 | 17.8 | -4.8 | -1.0 | 1.2
Cc1n[nH]c(=O)nc1NCc1ccco1 | 73.9* | -24.7 | 2.7 | 13.7 | 0.0 | -8.6
CCCCCNC(=O)c1ccc2c(=O)[nH]c3c(C(=O)NCC4CCCO4)sc(=S)n3c2c1 (centres undefined) | 1.2 | -39.5 | 0.9 | 52.0* | 4.0 | -41.5
COc1cccc(NC(=O)CSc2nc3ccccc3n2C)c1 | 3.9 | 84.8* | 5.5 | -9.1 | -21.0 | 0.6
Cc1ccc(C(=O)N[C@H](C(=O)OCc2cc(=O)n3c(n2)sc2ccccc23)C(C)C)cc1 | 0.4 | -8.8 | -3.5 | 57.5* | -3.0 | -13.2
CC(/C=N/n1c(-c2cc(C)[nH]n2)n[nH]c1=S)=C\c1ccco1 | 8.4 | -142.9 | 13.9 | 44.0 | / | -12.4
COc1ccc(C(c2nnnn2C2CCCC2)N2CCc3ccccc3C2)cc1OC (centres undefined) | -2.5 | -27.0 | 67.4 | 29.3 | 1.0 | -0.1
CC1=CCC(C(=O)O)C(C(=O)Nc2ccc(-c3nc4ccc(C)cc4s3)cc2)C1 (centres undefined) | 79.8* | -16.5 | 17.1 | 24.0 | / | -15.3
O=C(Cc1nnc(NC(=O)Nc2ccc(F)cc2)s1)NCc1ccccc1 | -1.9 | -30.5 | 5.9 | 6.6 | / | -0.6
O=C(Nc1ccc(NC(=O)c2ccccn2)cc1)C(=O)Nc1ccc2c(c1)OCCO2 | 4.0 | 34.3 | 43.2 | 54.1* | 0.0 | -47.2
O=S(=O)(O)c1nc2ccccc2n1Cc1ccccc1 | -1.5 | 0.1 | 70.6* | -0.8 | 4.0 | -17.6
O=C(Nc1ccccc1)c1nc2ccccc2s1 | 1.6 | -5.3 | 4.9 | 26.6 | -8.0 | 0.5
COc1c(Cl)cc(Cl)cc1/C=C/C(=O)c1ccc(NC(=O)c2cccs2)cc1 | -3.9 | -11.8 | -11.8 | 17.8 | -8.0 | -20.2
Cc1ccccc1C(=O)NNC(=O)CSc1nc2ccccc2c(=O)[nH]1 | 3.5 | 15.0 | 9.6 | 10.4 | / | -7.7
O=[N+]([O-])c1ccc2nc(-c3ccc(Cl)cc3)[nH]c2c1 | -2.5 | -3.1 | 8.6 | 45.2 | -3.0 | -18.0
SMILES | eIF4E 4G PPI | Mcl1-Bid inh | 14-3-3 Bad inh | Mcl1 Noxa PPI | Bim-Mcl-1 | NCF1 inh
C/C(=N\NC(=O)Cc1c(C)[nH][nH]c1=O)c1cccc(Br)c1 | 97.3* | -138.9 | 6.5 | -10.5 | / | -4.0
CCOC(=O)c1ccc2c(c1)N(CC#N)C(=O)C(C)(C)O2 | 3.5 | -25.4 | -2.5 | 5.3 | -3.0 | -2.0
CN1CCc2cccc3c2[C@@H]1Cc1ccc(O)c(O)c1-3 | 25.7 | 9.2 | 26.3 | 91.6* | 10.0 | 24.6
Cc1ccc(C2=NN=C(NC(=O)CSc3nnc4c5ccccc5n(C)c4n3)SC2)cc1 | 2.8 | -3.2 | 4.4 | 63.5* | -1.0 | 14.2
COc1cc(SC)ccc1C(=O)N1CCN(c2ccccc2)CC1 | 1.0 | -43.7 | -0.3 | 82.3* | 0.0 | -2.2
O=Cc1ccc(-c2ccccc2C(=O)O)o1 | -1.6 | -20.6 | -0.9 | 10.3 | 0.0 | -9.8
CCCN1CCc2c(sc(NC(=S)NC(=O)c3ccccc3)c2C#N)C1 | -5.2 | -12.7 | 89.5* | 38.2 | -5.0 | -16.5
COC(=O)C1=C(C(=O)OC)C(c2cc(Cl)ccc2O)c2sc(=O)[nH]c2S1 (centres undefined) | -1.4 | 27.0 | -15.9 | 78.7* | 5.0 | -14.8
CCOc1ncccc1C(=O)N1CCN(c2cc(Cl)ccc2C)CC1 | -0.6 | -30.6 | -9.9 | 7.8 | 0.0 | -5.3
CC(=O)NS(=O)(=O)c1ccc2sc(C)nc2c1 | 10.1 | 20.0 | 2.9 | 15.1 | / | -9.2
Cc1ccc(Nc2nc(-c3cccnc3)nc3ccccc23)cc1 | -4.1 | 10.8 | -2.7 | 42.2 | / | -42.0
CC(C)C(NC(=O)C12CC3CC(CC(C3)C1)C2)C(=O)NC1=NCCS1 (centres undefined) | 40.0* | -13.8 | 5.0 | 6.6 | 3.0 | -9.7
O=C(NCCO)c1ccc(Cl)c(Cl)c1 | -0.5 | -6.8 | -0.8 | 13.5 | 0.0 | -2.4
COc1ccc(C(=O)Nc2ccc(NS(=O)(=O)c3ccccc3)cc2)cc1OC | 3.1 | -20.2 | 7.3 | -0.4 | / | -12.5
NC(N)=NCC(O)CN(c1ccccc1)c1ccccc1 (centres undefined) | 1.3 | -14.6 | -2.2 | 11.1 | / | 1.9
COc1ccc(-c2nn(-c3ccccc3)cc2CO)cc1 | 0.3 | -3.7 | 3.3 | 2.8 | -4.0 | -12.3
Cc1cccc(N(C)S(=O)(=O)c2ccc3[nH]cc(C(=O)N4CCOCC4)c(=O)c3c2)c1 | 8.7 | 50.6* | 32.8 | 49.7 | -1.0 | -10.3
Cc1ccc(Nc2c(-c3ccc(C)o3)nc3cnccn23)cc1 | 4.7 | -7.8 | -1.1 | 51.1* | -2.0 | -11.5
COc1ccccc1N(Cc1cc(=O)[nH]c2ccccc12)C(=O)c1ccccc1 | 58.5* | -23.9 | 0.9 | -13.0 | / | -8.0
COC(=O)c1ccc(N2CCN(CC(=O)c3ccc(-c4ccccc4)cc3)CC2)c([N+](=O)[O-])c1 | -7.4 | -13.2 | -9.7 | -11.9 | -1.0 | -18.1
COc1cc(NC(=O)Cn2nc(C(F)(F)F)c(Br)c2C)cc([N+](=O)[O-])c1 | 4.3 | -2.2 | 0.3 | 21.7 | 3.0 | -16.1
CCc1cccc(C)c1NC(=S)NCC1CCN(c2ccc(OC)cc2)C1 (centres undefined) | 17.6 | -31.4 | -7.9 | 47.8 | 0.0 | -5.2
Cc1ccc(CNc2nc(C)nc3sc4c(c23)CCC4)cc1 | 4.3 | 91.2* | -15.8 | -16.1 | 0.0 | -6.2
